Data as given in PubChem BioAssay.
Active and inactive are the calls of the source.

Tests used:
[1] = optical density shifts of acrAB sulA E. coli – strain DRC41, OD650, 48 h, E. coli filamentation inducer project, primary screen (AID 1152); conditions: higher = more signal, called active from +8 up or from −8 down;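 note: E. coli MC1000 strain DRC41 lacking acrAB efflux pump and sulA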
[2] = probe aLefty1 binding on compound microarray – biochemical, small-molecule microarray, 635/667 nm fluorescence, primary screen (AID 1153); conditions: higher = more signal;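 note: score merges spot fluorescence with signal-to-noise ratio from the scanned slide images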
[3] = plasmodial surface anion channel blockers, osmotic lysis – cell-based, P. falciparum Indochina, OD700, 1 h, primary screen (AID 1154); conditions: P. falciparum Indochina infected RBC osmotic lysis, higher = more signal, called active from +8 up or from −8 down
[4] = plasmodial surface anion channel blockers, osmotic lysis – cell-based, P. falciparum Indochina, OD700, 2 h, primary screen (AID 1155);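 note: lysis reports solute entry through the parasite surface anion channel PSAC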; conditions: P. falciparum Indochina infected erythrocytes, higher = more signal, called active from +8 up or from −8 down
[5] = changes in parasitized red cell lysis, either direction – P. falciparum Indochina, OD700, 3 h, PSAC antagonist project, primary screen (AID 1156); conditions: P. falciparum-infected erythrocytes, osmotic lysis, higher = more signal, called active from +8 up or from −8 down
[6] = plasmodial surface anion channel blockers, osmotic lysis – cell-based, P. falciparum Indochina, OD700, 18 h, primary screen (AID 1157); conditions: P. falciparum Indochina infected erythrocytes, osmotic lysis OD700, 18 h; higher = more signal, called active from +8 up or from −8 down
[7] = S6 kinase pathway phospho-S6 level changes – cell-based, A549, cytoblot, luminescence, serum-stimulated, primary screen (AID 1158); conditions: 5 h, higher = more signal;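 note: serum-stimulated A549 lung adenocarcinoma cells; signal is phosphorylated S6 detected by cytoblot immunostaining with HRP secondary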
[8] = target: NADPH oxidase 2 (Homo sapiens) (UniProt P04839); assay: compounds shifting NOX2 Amplex Red fluorescence – cell-based, HEK293-NOX2, PMA-stimulated, NOX inhibitor project, primary screen (AID 1159); conditions: 45 min, higher = more signal, called active from +8 up or from −8 down; note: test concentration not given here
Chain of NADPH oxidase 2 (Homo sapiens) (P04839 whole entry, looked up): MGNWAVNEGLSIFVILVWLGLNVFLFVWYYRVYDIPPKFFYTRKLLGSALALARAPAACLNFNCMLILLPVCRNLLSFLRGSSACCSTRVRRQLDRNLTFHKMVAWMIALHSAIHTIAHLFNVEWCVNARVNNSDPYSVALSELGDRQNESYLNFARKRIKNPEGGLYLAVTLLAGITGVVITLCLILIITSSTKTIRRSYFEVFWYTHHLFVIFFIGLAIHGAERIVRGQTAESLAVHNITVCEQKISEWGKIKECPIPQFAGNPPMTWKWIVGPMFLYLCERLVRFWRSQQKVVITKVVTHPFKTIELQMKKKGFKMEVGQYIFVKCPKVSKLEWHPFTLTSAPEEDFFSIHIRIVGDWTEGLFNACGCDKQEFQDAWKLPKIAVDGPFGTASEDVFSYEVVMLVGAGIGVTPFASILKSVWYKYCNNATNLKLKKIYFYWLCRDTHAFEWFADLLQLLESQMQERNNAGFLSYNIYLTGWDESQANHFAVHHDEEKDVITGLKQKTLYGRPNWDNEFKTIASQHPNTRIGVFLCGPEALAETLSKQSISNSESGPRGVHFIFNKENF

[9] = target: NADPH oxidase 4 (Homo sapiens) (UniProt Q9NPH5); assay: compounds shifting NOX4 Amplex Red fluorescence – cell-based, HEK293-NOX4, tetracycline-induced, NOX inhibitor project, primary screen (AID 1160); conditions: HEK293-NOX4, Amplex Red H2O2 fluorescence, 45 min; higher = more signal, called active from +8 up or from −8 down
Chain of NADPH oxidase 4 (Homo sapiens) (Q9NPH5 whole entry, looked up): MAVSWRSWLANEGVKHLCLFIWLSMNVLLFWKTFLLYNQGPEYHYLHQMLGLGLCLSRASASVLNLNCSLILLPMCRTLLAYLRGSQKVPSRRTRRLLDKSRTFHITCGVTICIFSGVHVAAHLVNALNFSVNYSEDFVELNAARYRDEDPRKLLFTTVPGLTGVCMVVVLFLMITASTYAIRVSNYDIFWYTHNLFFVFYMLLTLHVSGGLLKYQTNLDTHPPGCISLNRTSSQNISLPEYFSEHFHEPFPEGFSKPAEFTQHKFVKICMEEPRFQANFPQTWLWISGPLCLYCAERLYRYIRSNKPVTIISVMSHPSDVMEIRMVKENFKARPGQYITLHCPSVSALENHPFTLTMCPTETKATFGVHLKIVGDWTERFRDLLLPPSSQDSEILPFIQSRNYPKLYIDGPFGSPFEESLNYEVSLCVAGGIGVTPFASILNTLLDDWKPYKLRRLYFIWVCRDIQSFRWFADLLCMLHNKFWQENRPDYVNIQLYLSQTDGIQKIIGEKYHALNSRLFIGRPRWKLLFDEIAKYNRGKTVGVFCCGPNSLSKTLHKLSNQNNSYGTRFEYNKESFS

[10] = target: NADPH oxidase 5 (Homo sapiens) (UniProt Q96PH1); assay: compounds shifting NOX5 Amplex Red fluorescence – cell-based, HEK293-NOX5, NOX inhibitor project, primary screen (AID 1161); conditions: HEK293-NOX5, ionomycin, 45 min, higher = more signal
Chain of NADPH oxidase 5 (Homo sapiens) (Q96PH1 whole entry, looked up): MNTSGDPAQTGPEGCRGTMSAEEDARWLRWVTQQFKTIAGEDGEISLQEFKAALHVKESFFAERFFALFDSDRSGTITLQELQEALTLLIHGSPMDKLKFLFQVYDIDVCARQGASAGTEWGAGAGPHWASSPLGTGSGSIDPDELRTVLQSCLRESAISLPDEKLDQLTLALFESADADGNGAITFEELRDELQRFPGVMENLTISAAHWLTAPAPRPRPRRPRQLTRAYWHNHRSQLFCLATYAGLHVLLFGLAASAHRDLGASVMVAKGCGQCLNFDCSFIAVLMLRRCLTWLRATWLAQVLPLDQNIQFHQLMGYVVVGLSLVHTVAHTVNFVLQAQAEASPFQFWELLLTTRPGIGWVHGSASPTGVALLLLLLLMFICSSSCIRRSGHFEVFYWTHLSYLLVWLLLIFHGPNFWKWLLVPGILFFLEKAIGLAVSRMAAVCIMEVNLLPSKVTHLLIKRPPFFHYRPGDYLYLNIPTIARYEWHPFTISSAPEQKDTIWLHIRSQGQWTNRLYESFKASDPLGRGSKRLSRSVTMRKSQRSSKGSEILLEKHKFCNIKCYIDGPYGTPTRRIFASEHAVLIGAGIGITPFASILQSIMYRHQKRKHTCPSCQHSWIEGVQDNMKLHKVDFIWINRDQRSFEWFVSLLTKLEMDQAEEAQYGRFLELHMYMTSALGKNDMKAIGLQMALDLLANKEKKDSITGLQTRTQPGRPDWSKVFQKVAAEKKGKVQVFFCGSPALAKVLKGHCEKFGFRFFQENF

[11] = compound effects on lung adenocarcinoma cell viability – A549, calcein-AM fluorescence, 48 h, basal, profiling panel (AID 1162); conditions: higher = more signal; note: test concentration not given here
[12] = compound effects on differentiated 3T3-L1 adipocyte viability – cell-based, 3T3-L1 adipocytes, calcein-AM fluorescence, 48 h, basal, profiling panel (AID 1163); conditions: 3T3-L1 adipocytes viability, higher = more signal; note: test concentration not given here
[13] = compound effects on hepatocellular carcinoma cell viability – HepG2, calcein-AM fluorescence, 48 h, basal, profiling panel (AID 1164); conditions: higher = more signal; note: test concentration not given here
[14] = compound effects on multiple myeloma cell viability – MM1S, calcein-AM fluorescence, 48 h, basal, profiling panel (AID 1165); conditions: higher = more signal; note: test concentration not given here
[15] = calcein-AM signal in unstimulated myeloma cells – cell-based, calcein-AM fluorescence, 48 h, PK04 Diversity Set, profiling panel (AID 1166); conditions: RPMI8226 myeloma viability, higher = more signal;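 note: cells grown under basal conditions without added stimulus; test concentration not given here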
[16] = JC-1 mitochondrial signal, unstimulated HepG2 cells – cell-based, JC-1 fluorescence, 24 h, 100 nL compound, profiling panel (AID 1167); conditions: HepG2 mitochondrial potential, higher = more signal; note: test concentration not given here
[17] = JC-1 mitochondrial signal, unstimulated adipocytes – cell-based, JC-1 fluorescence, 3T3-L1 adipocytes, 24 h, 100 nL compound, profiling panel (AID 1168); conditions: JC-1 mitochondrial fluorescence, higher = more signal, called active from +8 up or from −8 down; note: test concentration not given here
[18] = JC-1 mitochondrial signal, unstimulated myeloma cells – cell-based, JC-1 fluorescence, RPMI8226, 24 h, 100 nL compound, profiling panel (AID 1169); conditions: JC-1 mitochondrial potential fluorescence, higher = more signal; note: test concentration not given here
[19] = JC-1 mitochondrial signal, unstimulated MM1S myeloma – cell-based, JC-1 fluorescence, 24 h, 100 nL compound, profiling panel (AID 1170); conditions: MM1S mitochondrial potential, higher = more signal; note: test concentration not given here
[20] = resazurin metabolic signal in A549 cells – cell-based, resazurin fluorescence, 24 h, PK04 Diversity Set, profiling panel (AID 1171); conditions: A549 viability, higher = more signal, called active from +8 up or from −8 down; note: test concentration not given here

Row | SMILES | z-score [1] | composite z-score [2] | z-score [3] | z-score [4] | z-score [5] | z-score [6] | z-score [7] | z-score [8] | z-score [9] | z-score [10] | z-score [11] | z-score [12] | z-score [13] | z-score [14] | z-score [15] | z-score [16] | z-score [17] | z-score [18] | z-score [19] | z-score [20]
1 | CC(C)[Si](C#CCCCC#N)(Oc1ccccc1Br)C(C)C | -0.4 (inactive) | -0.104 | 0.614 (inactive) | 1.01 (inactive) | -0.494 (inactive) | 0.823 (inactive) | -0.49 | -0.273 (inactive) | -0.161 (inactive) | -0.18 | 0.551 | -0.924 | 0.235 | -0.887 | -0.181 | -0.247 | -0.183 (inactive) | -0.756 | 0.2 | -0.0106 (inactive)
2 | CCOc1cc(C(O)C2C=CC3C(=O)N(c4ccccc4)C(=O)C3N2Nc2ccc(C(C)C)cc2)ccc1O (stereo not given) | -1.97 (inactive) | 0.469 | 11.5 (active) | 1.8 (inactive) | 1.74 (inactive) | 1.42 (inactive) | -0.729 | -3.06 (inactive) | -4.82 (inactive) | -5.07 | -0.65 | -0.538 | -0.159 | -2.67 | -1.16 | -1.66 | -0.457 (inactive) | 0.41 | -0.19 | -0.866 (inactive)
3 | COCC(=C=CC[C@@H](O)c1ccc(OCCO)cc1)C[C@@H](O)c1ccccn1 | -0.125 (inactive) | -0.0061 | 6.36 (inactive) | 0.848 (inactive) | -0.315 (inactive) | 0.429 (inactive) | -0.577 | -0.0904 (inactive) | 0.654 (inactive) | 0.177 | -0.583 | -0.936 | -0.239 | -0.149 | -0.349 | -0.964 | -0.522 (inactive) | 0.375 | -0.719 | 0.192 (inactive)
4 | CC(C)OC(=O)C=C1C[C@@H](c2cccc(Cl)c2)O[C@@H](c2cccc(Cl)c2)O1 | -0.411 (inactive) | 0.165 | 0.915 (inactive) | 0.584 (inactive) | -0.159 (inactive) | 0.61 (inactive) | -0.0581 | 0.215 (inactive) | -0.914 (inactive) | -0.0406 | -1.2 | -0.0201 | -0.822 | -1.97 | -0.66 | -0.46 | 0.843 (inactive) | 0.0432 | -1.51 | 0.146 (inactive)
5 | CC(C)C(=C=CC[C@H](O)c1ccc(CO)o1)CCO | -0.543 (inactive) | 0.0494 | 1.77 (inactive) | 0.408 (inactive) | 0.186 (inactive) | -0.012 (inactive) | -0.516 | 0.228 (inactive) | -0.345 (inactive) | -0.21 | -0.0934 | -0.33 | -0.0026 | -1.25 | -0.2 | -0.427 | -0.0538 (inactive) | -0.533 | 0.019 | -0.507 (inactive)
6 | NC(=O)[C@@]1(Cc2ccccc2)N=C(c2ccc(OCCCO)cc2)O[C@H]1c1ccccc1 | 1.53 (inactive) | 0.232 | 16.3 (active) | 2.07 (inactive) | 0.59 (inactive) | 0.639 (inactive) | 0.151 | -0.281 (inactive) | 0.211 (inactive) | 0.495 | -0.611 | 0.422 | -0.373 | -0.13 | 0.0044 | -0.576 | 0.804 (inactive) | -0.318 | 0.577 | -0.0671 (inactive)
7 | C=C(CCCC)/C(=C/C[C@@H](OC(C)=O)c1cccc(OCCO)c1)c1cnc2ccccc2c1 | 0.776 (inactive) | 0.201 | 23.6 (active) | 6.35 (inactive) | 2.48 (inactive) | 1.51 (inactive) | 0.237 | -2.25 (inactive) | -0.934 (inactive) | -2.22 | 0.238 | 1.3 | -0.0152 | -1.47 | -2.31 | 2.23 | -2 (inactive) | -0.423 | -0.714 | 0.329 (inactive)
8 | COC(=O)[C@@]1(Cc2ccc(OC)cc2)[C@H]2c3cc(C(=O)N4CCCC4)n(Cc4nc5ccccc5[nH]4)c3C[C@H]2CN1C(=O)c1ccccc1 | -0.945 (inactive) | 0.388 | 6.92 (inactive) | 1.2 (inactive) | 2.04 (inactive) | 1.03 (inactive) | -0.0242 | -0.034 (inactive) | -0.0265 (inactive) | -3.27 | -0.43 | 0.685 | -0.44 | -2.01 | -2.35 | -0.128 | -0.773 (inactive) | -0.764 | -0.816 | 0.161 (inactive)
9 | [N-]=[N+]=Nc1ccccc1[C@H]1OC(c2ccc(OCCCO)cc2)=N[C@@]1(CCS(=O)(=O)c1ccccc1)C(=O)NCc1ccccc1 | -0.795 (inactive) | 0.373 | 28.1 (active) | 27.8 (active) | 1.64 (inactive) | 1.92 (inactive) | -0.234 | 0.443 (inactive) | 0.184 (inactive) | -0.852 | -0.0804 | -0.337 | -0.777 | -0.99 | -0.816 | -0.337 | -0.327 (inactive) | -0.929 | -0.673 | 1.09 (inactive)
10 | O=C1NC(=O)C2C1C=CC(C(O)c1ccc(I)cc1)N2Nc1ccccn1 (stereo not given) | -1.29 (inactive) | 0.0701 | 1.41 (inactive) | 0.698 (inactive) | 0.0388 (inactive) | 0.729 (inactive) | -0.779 | -1.16 (inactive) | -2.82 (inactive) | -2.2 | -0.0915 | -0.891 | -0.145 | -0.619 | -0.566 | -1.35 | -0.47 (inactive) | 0.537 | -0.0562 | -0.107 (inactive)
11 | COC(=O)[C@@]1(Cc2ccccc2)[C@H]2c3cc(C(=O)N(C)C)n(Cc4ccc(OC)c(OC)c4)c3C[C@H]2CN1C(=O)c1ccccc1 | -1.95 (inactive) | 0.211 | 3.81 (inactive) | 1.2 (inactive) | 0.688 (inactive) | 1.11 (inactive) | -0.399 | -0.415 (inactive) | -0.865 (inactive) | -0.0397 | -1.29 | -0.24 | 0.148 | -1.42 | -2.64 | 0.811 | -1.12 (inactive) | -0.706 | -1.14 | -1.2 (inactive)
12 | NC(=O)N1C(=O)C2C(C1=O)C1C=C(CCCO)C2C(C2CC2)N1Cc1cc2c(cc1Br)OCO2 (stereo not given) | -0.766 (inactive) | 0.19 | 4.92 (inactive) | 0.494 (inactive) | -0.23 (inactive) | 0.357 (inactive) | 0.415 | 0.334 (inactive) | -0.381 (inactive) | -0.344 | -0.318 | 0.505 | -0.0479 | -2.42 | -0.885 | -0.258 | -0.274 (inactive) | 0.21 | -0.237 | -0.604 (inactive)
